Sampled rows, rich in hits. Any-hit rate of the full collection: about 21%.
Pf growth 96h: Primary qHTS for delayed death inhibitors of the malarial parasite plastid, 96 hour incubation | P. falciparum luciferase reporter growth, 96 h | Potency, µM (highest dose often 28.7 µM), without a hit: at the top dose activity change, negative = inhibition, usual class: inhibitors | hit rate 6.9% among 320,000 | AID 504834, 2011; active = well fitted inhibition curve with a large enough effect; inconclusive = small, poorly fitted or top-dose-only effect, or another doubt; inactive = no such curve, though single readings can be large or run the other way; note: potency is the fitted concentration of half-maximal effect; % is set by controls: 0 for no effect and ±100 for the full control effect
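Infected RBCs, 2% Hct / 0.05% parasitemia final; luciferase-reporter P. falciparum; cpd 96 h, 37 C, 5% CO2; luciferase detection reagent; luminescence.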
Pf growth 48h: Primary qHTS for delayed death inhibitors of the malarial parasite plastid, 48 hour incubation. AID 504832, 2011. Potency, µM (doses to about 28.7 µM), for the others: at the highest dose activity change, negative = inhibition, actives largely listed as inhibitors. P. falciparum luciferase growth in erythrocytes, 48 h. hit rate 5.9% among 310,000; active = well fitted inhibition curve with a large enough effect; inconclusive = small, poorly fitted or top-dose-only effect, or another doubt; inactive = no such curve, though single readings can be large or run the other way; note: potency is the fitted concentration of half-maximal effect; % is set by controls: 0 for no effect and ±100 for the full control effect
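In quantitative HTS format, infected erythrocytes bearing luciferase-reporter parasites were treated for a single generation at 37 C. Luminescence after adding detection reagent served as the growth measure.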
NS1 inh: qHTS Assay for Inhibitors of Influenza NS1 Protein Function | hit rate 0.4% among 270,000 | AID 2326, 2010 | Potency, µM (highest dose often 46.1 µM), for the others: at the top dose activity, positive = more growth; note: potency is the fitted concentration of half-maximal effect; actives are rising curves; nearly all actives have a fitted effect of over 50% in size
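Growth recovery, yeast-based: influenza A NS1 expressed in S. cerevisiae causes slow growth, and suppressors are detected by OD600. The parent strain without NS1 is used as positive control.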
CHX counter: Cycloheximide Counterscreen for Small Molecule Inhibitors of Shiga Toxin | AID 2314, 2010 | cell reporter, cycloheximide protein synthesis inhibition counterscreen | max response, % | hit rate 12% among 300,000; in the data active = max response mostly above about 13%, no sharp cut-off; inactive = mostly below about 14%; note: read at 38.3 µM for the half of the compounds with a filed dose; 0% is about no effect
Shiga inhibitor: A qHTS for Small Molecule Inhibitors of Shiga Toxin | Vero cells, Shiga toxin protein synthesis inhibition reporter | inhibition, % at 38.7 µM | hit rate 9.2% among 290,000 | AID 2315, 2010; in the data active = inhibition mostly above about 28%, no sharp cut-off; inactive = mostly below about 43%; note: 0% is about no effect
SARS PLpro yeast: qHTS of Yeast-based Assay for SARS-CoV PLP; S. cerevisiae expressing SARS-CoV PLpro, growth rescue; Potency, µM (doses to about 32.9 µM), without a hit: at the highest dose activity, positive = growth rescue, most hits filed as activators; hit rate 0.19% among 330,000; note: potency is the fitted concentration of half-maximal effect; 0% is about no effect; nearly all actives have a fitted effect of over 55% in size
Numbers without * were called inactive; [ ] = another dose, or the depositor's remark. Unless noted, calls come from the whole dose curve.

How did Cc1cccc2cc(CN(Cc3cccs3)C(=S)NCC3CCCO3)c(=O)[nH]c12 (configuration not stated) do in these assays?
Pf growth 96h: -11%; Pf growth 48h: -18%; NS1 inh: -3%; CHX counter: -1; Shiga inhibitor: -4; SARS PLpro yeast: 1%

Results for Cc1ccc(C(=O)Nc2ccc(N3CCN(C(=O)c4cccs4)CC3)cc2)c(Cl)c1 ?
Pf growth 96h: 48%; Pf growth 48h: 9.3µM*; NS1 inh: 16%; CHX counter: 5; Shiga inhibitor: 20; SARS PLpro yeast: -1%

How did CCC(C)(C)n1nnnc1C(c1cc2cccc(C)c2[nH]c1=O)N1CCN(C(=O)c2ccco2)CC1 (configuration not stated) do in these assays?
Pf growth 96h: 58%; Pf growth 48h: 1.2µM*; NS1 inh: -3%; CHX counter: -2; Shiga inhibitor: -16; SARS PLpro yeast: 8%

How did CCC1SC2=NC(C)=C(C(=O)OCC(C)C)C(/C=C/c3ccccc3OC)N2C1=O (configuration not stated) do in these assays?
Pf growth 96h: 12µM*; Pf growth 48h: inconclusive; NS1 inh: 8%; CHX counter: 15; Shiga inhibitor: 1; SARS PLpro yeast: -5%

How did CC1(C(=O)OCC(=O)Nc2ccc3ccccc3c2)CC1(Cl)Cl (configuration not stated) do in these assays?
Pf growth 96h: 42%; Pf growth 48h: 20%; NS1 inh: -3%; CHX counter: 37*; Shiga inhibitor: 64*; SARS PLpro yeast: -15%

What do the screens show for `CC1CC(C)CN(CCCNS(=O)(=O)c2cc(Br)cc3c2N(C(=O)C2CC2)CC3)C1` (configuration not stated)?
Pf growth 96h: -7%; Pf growth 48h: inconclusive; NS1 inh: -13%; CHX counter: -4; Shiga inhibitor: 30; SARS PLpro yeast: -2%

What do the screens show for `CCCn1c(O)c(C=Nc2ccccc2)sc1=S`?
Pf growth 96h: inconclusive; Pf growth 48h: 18%; NS1 inh: -4%; CHX counter: 36*; Shiga inhibitor: 44*; SARS PLpro yeast: 0%

How did NC(=O)CC(NC(=O)c1ccccc1)c1ccc(N2CCN(c3ccc(F)cc3)CC2)c([N+](=O)[O-])c1 (configuration not stated) do in these assays?
Pf growth 96h: 58%; Pf growth 48h: 39%; NS1 inh: 8%; CHX counter: 1; Shiga inhibitor: -4; SARS PLpro yeast: 3%

Results for Cc1ccccc1C(=O)N1CCN(c2ccc(NC(=O)Cc3ccccc3)cc2)CC1 ?
Pf growth 96h: inconclusive; Pf growth 48h: inconclusive; NS1 inh: 12%; CHX counter: 7; Shiga inhibitor: -11; SARS PLpro yeast: 7%

How did CCN(CC)C(=O)CSC(Nc1ccc(F)cc1)=C(C#N)C#N do in these assays?
Pf growth 96h: 0%; Pf growth 48h: 3%; NS1 inh: 6%; CHX counter: -4; Shiga inhibitor: 23; SARS PLpro yeast: 1%

How did CCC1CCCCN1c1nc(-c2ccncc2)nc2ccccc12 (configuration not stated) do in these assays?
Pf growth 96h: 3%; NS1 inh: -58%; CHX counter: -5; Shiga inhibitor: -20; SARS PLpro yeast: -29%

How did O=C(COc1ccc(Cl)cc1Cl)NCCCn1ccnc1 do in these assays?
Pf growth 48h: 6.6µM*; NS1 inh: 12%; CHX counter: 8; Shiga inhibitor: 34; SARS PLpro yeast: 2%

What do the screens show for `Cc1scc(C(=O)N/N=C/c2ccc(OCC(C)C)cc2)c1C`?
Pf growth 96h: 12µM*; NS1 inh: -18%; CHX counter: 16; Shiga inhibitor: 46; SARS PLpro yeast: -7%

How did CCC(=O)Nc1cccc(NC(=O)c2ccc(Br)cc2)c1 do in these assays?
Pf growth 96h: 41%; Pf growth 48h: 31%; NS1 inh: -1%; CHX counter: 14*; Shiga inhibitor: 0; SARS PLpro yeast: -3%

Results for O=C(CCN1C(=O)c2ccccc2S1(=O)=O)Nc1ccc(Cl)cc1 ?
Pf growth 96h: -16%; Pf growth 48h: -7%; NS1 inh: 3%; CHX counter: 1; Shiga inhibitor: 35; SARS PLpro yeast: 2%

How did O=C(c1ccco1)N1CCN(Cc2cccc3ccccc23)CC1 do in these assays?
Pf growth 96h: 30%; Pf growth 48h: inconclusive; NS1 inh: -3%; CHX counter: -2; Shiga inhibitor: -26; SARS PLpro yeast: -4%

How did O=C(CC1S/C(=N/N=C/c2cccs2)NC1=O)Nc1ccc(Cl)c(Cl)c1 (configuration not stated) do in these assays?
Pf growth 96h: inconclusive; Pf growth 48h: 17%; NS1 inh: 0%; CHX counter: -7; Shiga inhibitor: -10; SARS PLpro yeast: 8%

What do the screens show for `CCOc1c(OC(C)=O)ccc(/C=C/c2ccc3cccc(OC(C)=O)c3n2)c1[N+](=O)[O-]`?
Pf growth 96h: 8.3µM*; Pf growth 48h: 6.6µM*; NS1 inh: -58%; CHX counter: 43*; Shiga inhibitor: active; SARS PLpro yeast: 1%

How did O=C(Cc1ccc(Br)cc1)N1CCN(c2ccccc2O)CC1 do in these assays?
Pf growth 48h: 7%; NS1 inh: -20%; CHX counter: 36*; Shiga inhibitor: 95*; SARS PLpro yeast: -5%

What do the screens show for `O=C(c1ccc(=O)[nH]c1)N1CCCc2ccccc21`?
Pf growth 96h: 11%; Pf growth 48h: 39%; NS1 inh: 1%; CHX counter: -2; Shiga inhibitor: -8; SARS PLpro yeast: 2%

How did CCN1CCN(c2ccc(NC(=O)Cc3ccccc3)cc2)CC1 do in these assays?
Pf growth 96h: -12%; Pf growth 48h: 8%; NS1 inh: 3%; CHX counter: 15*; Shiga inhibitor: 67*; SARS PLpro yeast: 6%

What do the screens show for `CN(C)c1ccc(C(CNS(=O)(=O)c2ccc([N+](=O)[O-])cc2)N2CCCC2)cc1` (configuration not stated)?
Pf growth 96h: inconclusive; Pf growth 48h: 44%; SARS PLpro yeast: -4%

How did CC1(C)NC(=O)N(CCCOc2ccc(Br)cc2Cl)C1=O do in these assays?
Pf growth 48h: 105%; NS1 inh: -36%; CHX counter: 40*; Shiga inhibitor: 134*; SARS PLpro yeast: -3%

Results for Cn1c(CNC(=O)c2ccc(Cl)cc2)nnc1SCC(=O)NC1CCCC1 ?
Pf growth 96h: 13%; Pf growth 48h: 25%; NS1 inh: 6%; CHX counter: -8; Shiga inhibitor: 1; SARS PLpro yeast: -1%

Results for CC1(C)Cc2c(cnn2-c2cccc(F)c2)C(NC(=O)CSc2ccccn2)C1 (configuration not stated) ?
Pf growth 96h: inconclusive; Pf growth 48h: 12%; NS1 inh: 9%; CHX counter: 8; Shiga inhibitor: 17; SARS PLpro yeast: -3%

Results for CN(Cc1c(F)cccc1Cl)C(=O)c1cc2ccccc2o1 ?
Pf growth 96h: -15%; Pf growth 48h: 9%; CHX counter: 37*; Shiga inhibitor: 35; SARS PLpro yeast: -1%

Results for Cc1cc(C)nc(/N=C(\NC(=O)C(C)(C)C)Nc2ccc(F)cc2)n1 ?
Pf growth 96h: 9%; Pf growth 48h: -22%; NS1 inh: 5%; CHX counter: 14; Shiga inhibitor: 19; SARS PLpro yeast: 1%

How did COc1ccc2c(c1)C(c1cc(OC)c(OC)c(OC)c1)CC(=O)O2 (configuration not stated) do in these assays?
CHX counter: 8; Shiga inhibitor: inactive
